Results filed as inconclusive are left out. Active and inactive are the calls of the source. Calls follow the shape of the dose curve; as a rule, active = well fitted curve in the direction sought with a large enough effect; inconclusive = small, poorly fitted or top-dose-only effect, or another doubt; inactive = no such curve, though single readings can be large; an effect the other way counts as inactive or inconclusive.
Tests used:
[1] = system: CRL-7250; assay: Cytotoxic Profiling of Annotated Libraries Using Quantitative High-Throughput Screening (AID 1296008); settings: Five cell lines viability, CellTiter-Glo ATP luminescence, 48-72 h; max response: stronger effect = lower value; also: nearly all actives have a fitted effect of over 60% in size; as to max response: % is scaled to controls: 0 for no effect and ±100 for the full control effect
Procedure, shortened: (§1)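 Cytotoxicity was measured as CellTiter-Glo ATP luminescence, read after 10 min at room temperature. Compound treatment of the cells lasted 48 or 72 hr at 37 degrees Celsius in a qHTS format.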

[2] = system: HEK293; assay: as above; settings: Five cell lines viability, CellTiter-Glo ATP luminescence, 48-72 h; max response: stronger effect = lower value
Procedure, shortened: as §1

[3] = system: HaCat; assay: as above; settings: Five cell lines viability, CellTiter-Glo ATP luminescence, 48-72 h; max response: stronger effect = lower value
Procedure, shortened: as §1

[4] = system: KB-3-1; assay: as above; settings: Five cell lines viability, CellTiter-Glo ATP luminescence, 48-72 h; max response: stronger effect = lower value
Procedure, shortened: as §1

[5] = system: NIH3T3; assay: as above; settings: Five cell lines viability, CellTiter-Glo ATP luminescence, 48-72 h; max response: stronger effect = lower value
Procedure, shortened: as §1

[6] = system: HACAT; assay: qHTS assay to identify novel small-molecules to repurpose for Merkel cell carcinoma treatment (AID 1296009); settings: MCC and control cell lines, CellTiter-Glo viability, 72 h; at 44.8 µM (top of the series) unless noted; also: nearly all actives have a fitted effect of over 60% in size
Procedure, shortened: (§2)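 After compound transfer in DMSO, plates were kept 72 hr at 37 degree celsius. Luminescent ATP signal from CellTiter-Glo served as viability measure, normalized against DMSO and no-cell controls.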

[7] = system: NIH3T3; assay: as above; settings: MCC and control cell lines, CellTiter-Glo viability, 72 h; at 44.8 µM (top of the series) unless noted
Procedure, shortened: as §2

[8] = system: C33A; assay: Primary qHTS to identify gynecologic anti-cancer compounds using libraries of approved drugs and bioactive compounds (AID 1345084); settings: Gynecologic cancer cell panel viability, ATPlite luminescence, 48 h; series mostly up to 57.5 µM; also: % is scaled to controls: 0 for no effect and ±100 for the full control effect; nearly all actives have a fitted effect of over 55% in size
Procedure, shortened: (§3)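 Luminescence from the ATPlite ATP-monitoring reagent indicates viable cell number; lower signal means cytotoxicity. Cells received compound 16 h after seeding and were exposed for 48 h across five concentrations.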

[9] = system: CAOV3; assay: as above; settings: Gynecologic cancer cell panel viability, ATPlite luminescence, 48 h; series mostly up to 57.5 µM
Procedure, shortened: as §3

[10] = system: CASKI; assay: as above; settings: Gynecologic cancer cell panel viability, ATPlite luminescence, 48 h; series mostly up to 57.5 µM
Procedure, shortened: as §3

[11] = system: Es-2; assay: as above; settings: Gynecologic cancer cell panel viability, ATPlite luminescence, 48 h; series mostly up to 57.5 µM
Procedure, shortened: as §3

[12] = system: HeLa; assay: as above; settings: Gynecologic cancer cell panel viability, ATPlite luminescence, 48 h; series mostly up to 57.5 µM
Procedure, shortened: as §3

[13] = system: Hek293T; assay: as above; settings: Gynecologic cancer cell panel viability, ATPlite luminescence, 48 h, control line for the selectivity index; series mostly up to 57.5 µM
Procedure, shortened: as §3

[14] = system: JEG-3; assay: as above; settings: Gynecologic cancer cell panel viability, ATPlite luminescence, 48 h; series mostly up to 57.5 µM
Procedure, shortened: as §3

[15] = system: OV90; assay: as above; settings: Gynecologic cancer cell panel viability, ATPlite luminescence, 48 h; series mostly up to 57.5 µM
Procedure, shortened: as §3

C/C=C/C=C/C(=O)OC1CC/C=C/C(O)C(O)C(CCC)OC1=O (stereo not given)
inactive: max response [1] -18.3% | max response [2] 4.94% | outcome [3] | max response [4] 4.6% | outcome [5] | outcome [6] | outcome [7] | Potency [8] | Potency [9] | outcome [10] | Potency [11] | Potency [12] | Potency [13] | Potency [14] | Potency [15]

COc1cc2c(c(OC)c1O)C(c1ccc(O)cc1)C1C(=O)OC3C(COC(=O)C1=C2)OC(CO)(OC1OC(COC(=O)/C=C/c2ccc(OC4OC(C)C(O)C(O)C4O)cc2)C(O)C(O)C1O)C3O (stereo not given)
inactive: max response [1] 2.78% | max response [2] -18.4% | outcome [3] | max response [4] -2.91% | outcome [5] | outcome [6] inactive [at 9.27 µM] | outcome [7] inactive [at 9.27 µM] | activity change, negative = cytotoxicity [8] 12% [at 11.6 µM] | activity change, negative = cytotoxicity [9] -2.13% [at 11.6 µM] | activity change, negative = cytotoxicity [10] 3.12% [at 11.6 µM] | activity change, negative = cytotoxicity [11] 0.658% [at 11.6 µM] | activity change, negative = cytotoxicity [12] -0.142% [at 11.6 µM] | activity change, negative = cytotoxicity [13] 7.04% [at 11.6 µM] | activity change, negative = cytotoxicity [14] 8.95% [at 11.6 µM] | activity change, negative = cytotoxicity [15] 10.3% [at 11.6 µM]

C[C@@H]1O[C@@H](O[C@H]2[C@@H]3C=CO[C@@H](O[C@@H]4O[C@H](CO)[C@@H](O)[C@H](O)[C@H]4O)[C@@H]3[C@@]3(CO)O[C@@H]23)[C@H](O)[C@H](OC(=O)/C=C/c2ccc(O)c(O)c2)[C@H]1O
inactive: max response [1] 2.8% | max response [2] 1.13% | outcome [3] | max response [4] -0.915% | outcome [5] | outcome [6] inactive [at 17.4 µM] | outcome [7] inactive [at 17.4 µM] | Potency [8] | Potency [9] | outcome [10] | Potency [11] | Potency [12] | Potency [13] | Potency [14] | Potency [15]

CC1(CO)CCCC2(C)C1C(OC(=O)c1ccccc1)CC1C(=O)OCC12O (stereo not given)
inactive: max response [1] -1.52% | max response [2] -0.598% | outcome [3] | max response [4] 5.44% | outcome [5] | outcome [6] | outcome [7] | Potency [8] | Potency [9] | outcome [10] | Potency [11] | Potency [12] | Potency [13] | Potency [14] | Potency [15]

Cn1c2ccc(NC(=O)c3ccccc3)cc2c(=O)n2nc(C(=O)O)cc12
inactive: outcome [1] | max response [2] -1.26% | outcome [3] | max response [4] 0.84% | outcome [5] | outcome [6] inactive [at 17.4 µM] | outcome [7] inactive [at 17.4 µM] | Potency [8] | Potency [9] | outcome [10] | Potency [11] | Potency [12] | Potency [13] | Potency [14] | Potency [15]

CC1(C)CC2C(O)C3=C(CC(C)(O)C2C1)C(=O)OC3 (stereo not given)
inactive: outcome [1] | max response [2] -1.51% | outcome [3] | outcome [4] | outcome [5] | outcome [6] | outcome [7] | Potency [8] | Potency [9] | outcome [10] | Potency [11] | Potency [12] | Potency [13] | Potency [14] | Potency [15]

O=C(OCC1=C[C@@H](O)[C@@H]2C=CO[C@@H](O[C@@H]3O[C@H](CO)[C@@H](O)[C@H](O)[C@H]3O)[C@H]12)c1ccc(O)cc1
inactive: max response [1] -4.11% | max response [2] 1.2% | outcome [3] | max response [4] 1.69% | outcome [5] | outcome [6] inactive [at 17.4 µM] | outcome [7] inactive [at 17.4 µM] | Potency [8] | Potency [9] | outcome [10] | Potency [11] | Potency [12] | Potency [13] | Potency [14] | Potency [15]

COc1cc(C(=O)OCC2=CCC3C(C(=O)O)=COC(O[C@@H]4O[C@H](CO)[C@@H](O)[C@H](O)[C@H]4O)C23)ccc1O (stereo not given in full)
inactive: max response [1] -2.16% | max response [2] -8.64% | outcome [3] | outcome [4] | outcome [5] | outcome [6] inactive [at 17.4 µM] | outcome [7] inactive [at 17.4 µM] | Potency [8] | Potency [9] | outcome [10] | Potency [11] | Potency [12] | Potency [13] | Potency [14] | Potency [15]

C/C=C1/CC2C(=O)Nc3cc(O)c(OC)cc3C(=O)N2C1 (stereo not given)
inactive: max response [1] -13.4% | max response [2] 2.7% | outcome [3] | max response [4] 9.54% | outcome [5] | outcome [6] | outcome [7] | Potency [8] | Potency [9] | outcome [10] | Potency [11] | Potency [12] | Potency [13] | Potency [14] | Potency [15]

C=C1Cc2c(Cl)cc3[nH]c4c5c3c2[C@@]2(O)[C@@H]1C[C@@H]2C(C)(C)O[C@H]5C1CC[C@@]2(O)[C@@]35O[C@@H]3[C@H]3OC(C)(C)[C@H]3O[C@H]5CC[C@]2(C)[C@@]41C (stereo not given in full)
inactive: max response [1] -4.78% | max response [2] 0.456% | outcome [3] | max response [4] 6.12% | outcome [5] | outcome [6] inactive [at 17.4 µM] | outcome [7] inactive [at 17.4 µM] | Potency [8] | Potency [9] | outcome [10] | Potency [11] | Potency [12] | Potency [13] | Potency [14] | Potency [15]

C[C@@]1(C(=O)O)CCC[C@@]2(C)C3=CC[C@H]4C[C@@]3(CC[C@H]12)CC4(O)CO (stereo not given in full)
inactive: max response [1] -19% | max response [2] 4.94% | outcome [3] | outcome [4] | outcome [5] | outcome [6] | outcome [7] | Potency [8] | Potency [9] | outcome [10] | Potency [11] | Potency [12] | Potency [13] | Potency [14] | Potency [15]

From PubChem BioAssay (NCATS)
